# PMC11102866, “Nucleosome-bound NR5A2 structure reveals pioneer factor mechanism by DNA minor groove anchor competition”
# Changes are numbered by the printed parent chain. Numbers in names are those of the source.
# B1: 88 (nucleosome)
# DNA 1: ATCCTGGAGAATCCCGGTGCCGAGGCCGCTCAATTGGTCGTAGACAGCTCTAGCACCGCTTAAACGCACGTACGCGCTGTCCCCCGCGTTTCAAGGCCAAAGGGGATTACTCCCTAGTCTCCAGGCACGTGTCAGATATATACATCCTGTGAT
# DNA 2: ATCACAGGATGTATATATCTGACACGTGCCTGGAGACTAGGGAGTAATCCCCTTTGGCCTTGAAACGCGGGGGACAGCGCGTACGTGCGTTTAAGCGGTGCTAGAGCTGTCTACGACCAATTGAGCGGCCTCGGCACCGGGATTCTCCAGGAT
# modifications: reconstituted with mouse histones H2A, H2B, H3.3 and H4
# B2: 91 (nucleosome)
# DNA 1: B1 DNA 1 with C92T, A94T, G95C, G96A, C97A, C98G, A99G, A100C, A101C, G102A
# DNA 2: B1 DNA 2 with C52T, T53G, T54G, T55C, G56C, G57T, C58T, C59G, T60A, G62A
# modifications: reconstituted with mouse histones H2A, H2B, H3.3 and H4
# B3: 92 (nucleosome)
# DNA 1: B1 DNA 1 with C92T, G95T, G96C, C97A, C98A, A99G, A100G, A101C, G102C, G103A
# DNA 2: B1 DNA 2 with C51T, C52G, T53G, T54C, T55C, G56T, G57T, C58G, C59A, G62A
# modifications: reconstituted with mouse histones H2A, H2B, H3.3 and H4
# B4: 93 (nucleosome)
# DNA 1: B1 DNA 1 with C92T, G95C, G96T, C98A, A100G, A101G, G102C, G103C, G104A
# DNA 2: B1 DNA 2 with C50T, C51G, C52G, T53C, T54C, G56T, C58A, C59G, G62A
# modifications: reconstituted with mouse histones H2A, H2B, H3.3 and H4
# B5: 84 (nucleosome)
# DNA 1: ATCCTGGAGAATCCCGGTGCCGAGGCCGCTCAATTGGTCGTAGACAGCTCTAGCACCGCTTAAACGCACGTACGCGCTGTCCCCCGTCAAGGCCACGCCAAGGGGATTACTCCCTAGTCTCCAGGCACGTGTCAGATATATACATCCTGTGAT
# DNA 2: ATCACAGGATGTATATATCTGACACGTGCCTGGAGACTAGGGAGTAATCCCCTTGGCGTGGCCTTGACGGGGGACAGCGCGTACGTGCGTTTAAGCGGTGCTAGAGCTGTCTACGACCAATTGAGCGGCCTCGGCACCGGGATTCTCCAGGAT
# modifications: reconstituted with mouse histones H2A, H2B, H3.3 and H4
# B6: 90 (nucleosome)
# DNA 1: B1 DNA 1 with C92T, A93T, A94C, G95A, G96A, C97G, C98G, A99C, A100C
# DNA 2: B1 DNA 2 with T54G, T55G, G56C, G57C, C58T, C59T, T60G, T61A, G62A
# modifications: reconstituted with mouse histones H2A, H2B, H3.3 and H4
# B7: 85 (nucleosome)
# DNA 1: B5 DNA 1 with T87C, C88T, A89C, G91A, C93G, A95C, C96A
# DNA 2: B5 DNA 2 with G58T, T59G, G61C, C63T, T65G, G66A, A67G
# modifications: reconstituted with mouse histones H2A, H2B, H3.3 and H4
# B8: 10 (nucleosome)
# DNA 1: ATCCTGGAGAATTCAAGGCCAGAGGCCGCTCAATTGGTCGTAGACAGCTCTAGCACCGCTTAAACGCACGTACGCGCTGTCCCCCGCGTTTTAACCGCCAAGGGGATTACTCCCTAGTCTCCAGGCACGTGTCAGATATATACATCCTGTGAT
# DNA 2: ATCACAGGATGTATATATCTGACACGTGCCTGGAGACTAGGGAGTAATCCCCTTGGCGGTTAAAACGCGGGGGACAGCGCGTACGTGCGTTTAAGCGGTGCTAGAGCTGTCTACGACCAATTGAGCGGCCTCTGGCCTTGAATTCTCCAGGAT
# modifications: reconstituted with mouse histones H2A, H2B, H3.3 and H4
# B9: 11 (nucleosome)
# DNA 1: B8 DNA 1 with T13C, C14T, A15C, G17A, C19G, A21C, G22A
# DNA 2: B8 DNA 2 with C132T, T133G, G135C, C137T, T139G, G140A, A141G
# modifications: reconstituted with mouse histones H2A, H2B, H3.3 and H4
# B10: 81 (nucleosome)
# DNA 1: ATCCTGGAGAATCCCGGTGCCGAGGCCGCTCAATTGGTCGTAGACAGCTCTAGCACCGCTTAAACGCACGTACGCGCTGTCCCTCAAGGCCAAACCGCCAAGGGGATTACTCCCTAGTCTCCAGGCACGTGTCAGATATATACATCCTGTGAT
# DNA 2: ATCACAGGATGTATATATCTGACACGTGCCTGGAGACTAGGGAGTAATCCCCTTGGCGGTTTGGCCTTGAGGGACAGCGCGTACGTGCGTTTAAGCGGTGCTAGAGCTGTCTACGACCAATTGAGCGGCCTCGGCACCGGGATTCTCCAGGAT
# modifications: reconstituted with mouse histones H2A, H2B, H3.3 and H4
# B11: 89 (nucleosome)
# DNA 1: B1 DNA 1 with C92T, A93C, G95A, C97G, A99C
# DNA 2: B1 DNA 2 with T55G, G57C, C59T, T61G, G62A
# modifications: reconstituted with mouse histones H2A, H2B, H3.3 and H4
# B12: 86 (nucleosome)
# DNA 1: B10 DNA 1 with T84C, A86G, A87C, G89T, C91A, A93G, A94G, G97A
# DNA 2: B10 DNA 2 with C57T, T60C, T61C, G63T, C65A, T67G, T68C, A70G
# modifications: reconstituted with mouse histones H2A, H2B, H3.3 and H4
# B13: 83 (nucleosome)
# DNA 1: B5 DNA 1 with G86T, T87C, C88A, A90G, G92C, C94A, A95C
# DNA 2: B5 DNA 2 with T59G, G60T, C62G, T64C, G66T, A67G, C68A
# modifications: reconstituted with mouse histones H2A, H2B, H3.3 and H4
# B14: 87 (nucleosome)
# DNA 1: B1 DNA 1 with T91C, C92A, A94G, G96C, C98A, A99C
# DNA 2: B1 DNA 2 with T55G, G56T, C58G, T60C, G62T, A63G
# modifications: reconstituted with mouse histones H2A, H2B, H3.3 and H4
# B15: 82 (nucleosome)
# DNA 1: B10 DNA 1 with T84C, C85T, A86C, G88A, C90G, A92C
# DNA 2: B10 DNA 2 with T62G, G64C, C66T, T68G, G69A, A70G
# modifications: reconstituted with mouse histones H2A, H2B, H3.3 and H4
# Assays:
# [1] = biological target: NR5A2 wild type;histone octamer (Homo sapiens;, UniProt O00482;C0HKE1;Q6ZWY9;P84244;P62806 1-541;2-130;2-126;2-136;2-103, |); assay: SeEN-seq (EMSA of nucleosome library followed by sequencing); 0.8 uM human NR5A2; 20 mM Tris-HCl pH 7.5, 120 mM NaCl, 1 mM MgCl2, 10 uM ZnCl2, 1 mM DTT, 100 ug/ml BSA, room temperature, 30 min; 0.1 uM nucleosome library; high values mean tight binding
# [2] = biological target: mouse Nr5a2 wild type;histone octamer (Mus musculus;, UniProt P45448;C0HKE1;Q6ZWY9;P84244;P62806 1-560;2-130;2-126;2-136;2-103, |); assay: SeEN-seq (EMSA of nucleosome library followed by sequencing); 1.2 uM mouse Nr5a2; 20 mM Tris-HCl pH 7.5, 120 mM NaCl, 1 mM MgCl2, 10 uM ZnCl2, 1 mM DTT, 100 ug/ml BSA, room temperature, 30 min; 0.1 uM nucleosome library; high values mean tight binding
Binder,binding signal [1],binding signal [2]
B1,"0.636 log2 enrichment (bound/unbound, relative to Widom 601)","0.614 log2 enrichment (bound/unbound, relative to Widom 601)"
B2,"0.711 log2 enrichment (bound/unbound, relative to Widom 601)","0.746 log2 enrichment (bound/unbound, relative to Widom 601)"
B3,"0.711 log2 enrichment (bound/unbound, relative to Widom 601)","0.905 log2 enrichment (bound/unbound, relative to Widom 601)"
B4,"0.842 log2 enrichment (bound/unbound, relative to Widom 601)","0.875 log2 enrichment (bound/unbound, relative to Widom 601)"
B5,"0.634 log2 enrichment (bound/unbound, relative to Widom 601)","0.756 log2 enrichment (bound/unbound, relative to Widom 601)"
B6,"0.821 log2 enrichment (bound/unbound, relative to Widom 601)","0.52 log2 enrichment (bound/unbound, relative to Widom 601)"
B7,"0.756 log2 enrichment (bound/unbound, relative to Widom 601)","0.748 log2 enrichment (bound/unbound, relative to Widom 601)"
B8,"5.16 log2 enrichment (bound/unbound, relative to Widom 601)","4.92 log2 enrichment (bound/unbound, relative to Widom 601)"
B9,"4.08 log2 enrichment (bound/unbound, relative to Widom 601)","4.04 log2 enrichment (bound/unbound, relative to Widom 601)"
B10,"0.772 log2 enrichment (bound/unbound, relative to Widom 601)","0.954 log2 enrichment (bound/unbound, relative to Widom 601)"
B11,"0.658 log2 enrichment (bound/unbound, relative to Widom 601)","0.574 log2 enrichment (bound/unbound, relative to Widom 601)"
B12,"0.668 log2 enrichment (bound/unbound, relative to Widom 601)","0.515 log2 enrichment (bound/unbound, relative to Widom 601)"
B13,"0.795 log2 enrichment (bound/unbound, relative to Widom 601)","0.693 log2 enrichment (bound/unbound, relative to Widom 601)"
B14,"0.601 log2 enrichment (bound/unbound, relative to Widom 601)","0.435 log2 enrichment (bound/unbound, relative to Widom 601)"
B15,"0.634 log2 enrichment (bound/unbound, relative to Widom 601)","0.729 log2 enrichment (bound/unbound, relative to Widom 601)"
